Of roughly 7,900 targets only a part is listed; those with a hit were picked by preference. About 0.6% of all pairs of compound and target were hits.
Tests used:
Assay in all cases: log2 fold change, soluble protein after heating vs DMSO (PISA); higher = thermal stabilisation; K562 cells, 10 uM, 30 min; active = over 0.2 and 3.5 SD of the protein, either way, in both replicates (recomputed)
[1] = compound: C1=CC=C(C=C1)[C@H](COC2=CC3=C(C=C2)NC(=O)N3)NC(=O)C4=CC=CN(C4=O)CC5=CC(=C(C=C5)F)F
In short: (§1)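 For each measurement, 10 μM compound was applied for 30 min to K562 cells at 2×10^6 cells/mL. Aliquots were heated for 3 min across 48°C-58°C, pooled, and extracted in PBS with 0.5% NP-40 at 4°C; the supernatant after 21,000xg for 90 min was soluble protein. This was quantified by TMTpro 16plex LC-MS/MS with channel sums equalised, and thermal stability was reported relative to control samples from duplicates, on a log2 fold-change scale.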

[2] = compound: CC1=C(SC2=C1C(=N[C@H](C3=NN=C(N32)C)CC(=O)N)C4=CC=C(C=C4)Cl)C
In short: as §1

[3] = compound: CC1=C2C(=CC=C1)N=C(N(C2=O)C3=CC=CC=C3C)CN4C=NC5=C(N=CN=C54)N
In short: as §1

[4] = compound: Cc1sc2c(c1C)C(c1ccc(Cl)cc1)=N[C@@H](CC(=O)OC(C)(C)C)c1nnc(C)n1-2
In short: as §1

[5] = compound: c1ccc([C@@H]2C[C@H]2NC2CCNCC2)cc1
In short: as §1

Measured: log2 fold change

FAM160B1 (UniProt Q5W0V3)
inactive: [1] -0.005 | [2] 0.026 | [3] -0.01 | [4] -0.022 | [5] -0.041

FAM83D (UniProt Q9H4H8)
inactive: [1] -0.068 | [2] 0.027 | [3] 0 | [4] 0.045 | [5] 0.06

ERLIN2 (UniProt O94905)
Sequence of UniProt O94905 (O94905 whole entry, looked up): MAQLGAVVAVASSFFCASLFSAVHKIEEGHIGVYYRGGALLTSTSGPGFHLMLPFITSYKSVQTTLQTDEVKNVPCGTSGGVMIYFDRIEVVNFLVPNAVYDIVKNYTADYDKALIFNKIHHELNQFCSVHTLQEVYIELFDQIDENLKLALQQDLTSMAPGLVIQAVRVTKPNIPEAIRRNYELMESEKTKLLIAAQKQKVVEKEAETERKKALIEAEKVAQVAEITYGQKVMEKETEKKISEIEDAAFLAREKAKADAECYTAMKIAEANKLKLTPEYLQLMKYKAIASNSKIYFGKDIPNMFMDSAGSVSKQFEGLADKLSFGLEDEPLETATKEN
inactive: [1] -0.025 | [2] -0.048 | [3] -0.038 | [4] 0.006 | [5] -0.044

EPHX2 (UniProt P34913)
Sequence of UniProt P34913 (P34913 whole entry, looked up): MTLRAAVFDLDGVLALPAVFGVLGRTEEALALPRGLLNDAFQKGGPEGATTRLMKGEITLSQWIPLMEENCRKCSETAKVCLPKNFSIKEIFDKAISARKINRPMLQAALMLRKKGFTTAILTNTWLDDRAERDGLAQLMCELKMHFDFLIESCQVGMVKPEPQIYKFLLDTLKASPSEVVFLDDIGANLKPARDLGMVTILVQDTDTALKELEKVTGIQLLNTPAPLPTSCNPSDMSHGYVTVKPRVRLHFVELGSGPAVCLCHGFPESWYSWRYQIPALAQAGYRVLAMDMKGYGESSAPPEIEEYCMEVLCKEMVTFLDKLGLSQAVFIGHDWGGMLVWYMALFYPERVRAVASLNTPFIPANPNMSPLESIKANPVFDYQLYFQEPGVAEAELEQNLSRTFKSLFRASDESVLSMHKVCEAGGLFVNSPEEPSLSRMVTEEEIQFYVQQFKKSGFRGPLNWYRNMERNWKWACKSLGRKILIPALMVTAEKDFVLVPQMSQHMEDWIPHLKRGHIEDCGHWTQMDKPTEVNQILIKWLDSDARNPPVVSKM
inactive: [1] -0.015 | [2] 0.091 | [3] 0.052 | [4] 0.143 | [5] -0.002

ETNK1 (UniProt Q9HBU6)
inactive: [1] 0 | [2] 0.044 | [3] 0.071 | [4] -0.092 | [5] 0.022

EZH2 isoform 2 (UniProt Q15910)
inactive: [1] 0.023 | [2] -0.056 | [3] -0.14 | [4] 0.016 | [5] -0.034

EDC3 (UniProt Q96F86)
inactive: [1] -0.198 | [2] 0.12 | [3] 0.019 | [4] 0.063 | [5] 0.026

EBNA1BP2 (UniProt Q99848)
inactive: [1] 0.118 | [2] -0.378 | [3] -0.269 | [4] 0.306 | [5] -0.045

DHCR7 (UniProt Q9UBM7)
active: [5] 1.06
inactive: [1] -0.061 | [2] 0 | [3] 0.093 | [4] -0.186

DAG1 (UniProt Q14118)
inactive: [1] -0.068 | [2] 0.074 | [3] 0.072 | [4] 0.016 | [5] 0.049

DUS3L (UniProt Q96G46)
inactive: [1] 0.073 | [2] 0.04 | [3] -0.057 | [4] -0.007 | [5] 0.007

EED, A0A5F9ZI63
inactive: [1] 0.002 | [2] 0.011 | [3] 0.03 | [4] -0.029 | [5] -0.006

DHX40 (UniProt Q8IX18)
inactive: [1] 0.026 | [2] 0.101 | [3] 0.072 | [4] 0.093 | [5] -0.022

DDX39A (UniProt O00148)
inactive: [1] -0.174 | [2] 0.063 | [3] 0.025 | [4] 0.015 | [5] -0.01

ELOVL1 (UniProt Q9BW60)
inactive: [1] -0.16 | [2] 0.145 | [3] 0.045 | [4] -0.134 | [5] -0.05

CTSB (UniProt P07858)
inactive: [1] -0.015 | [2] -0.024 | [3] 0.019 | [4] -0.024 | [5] -0.035

FAM50A (UniProt Q14320)
inactive: [1] -0.026 | [2] 0.032 | [3] 0.033 | [4] -0.025 | [5] 0.007

FAM160A2 isoform 2 (UniProt Q8N612)
Sequence of UniProt Q8N612 (Q8N612 whole entry, looked up): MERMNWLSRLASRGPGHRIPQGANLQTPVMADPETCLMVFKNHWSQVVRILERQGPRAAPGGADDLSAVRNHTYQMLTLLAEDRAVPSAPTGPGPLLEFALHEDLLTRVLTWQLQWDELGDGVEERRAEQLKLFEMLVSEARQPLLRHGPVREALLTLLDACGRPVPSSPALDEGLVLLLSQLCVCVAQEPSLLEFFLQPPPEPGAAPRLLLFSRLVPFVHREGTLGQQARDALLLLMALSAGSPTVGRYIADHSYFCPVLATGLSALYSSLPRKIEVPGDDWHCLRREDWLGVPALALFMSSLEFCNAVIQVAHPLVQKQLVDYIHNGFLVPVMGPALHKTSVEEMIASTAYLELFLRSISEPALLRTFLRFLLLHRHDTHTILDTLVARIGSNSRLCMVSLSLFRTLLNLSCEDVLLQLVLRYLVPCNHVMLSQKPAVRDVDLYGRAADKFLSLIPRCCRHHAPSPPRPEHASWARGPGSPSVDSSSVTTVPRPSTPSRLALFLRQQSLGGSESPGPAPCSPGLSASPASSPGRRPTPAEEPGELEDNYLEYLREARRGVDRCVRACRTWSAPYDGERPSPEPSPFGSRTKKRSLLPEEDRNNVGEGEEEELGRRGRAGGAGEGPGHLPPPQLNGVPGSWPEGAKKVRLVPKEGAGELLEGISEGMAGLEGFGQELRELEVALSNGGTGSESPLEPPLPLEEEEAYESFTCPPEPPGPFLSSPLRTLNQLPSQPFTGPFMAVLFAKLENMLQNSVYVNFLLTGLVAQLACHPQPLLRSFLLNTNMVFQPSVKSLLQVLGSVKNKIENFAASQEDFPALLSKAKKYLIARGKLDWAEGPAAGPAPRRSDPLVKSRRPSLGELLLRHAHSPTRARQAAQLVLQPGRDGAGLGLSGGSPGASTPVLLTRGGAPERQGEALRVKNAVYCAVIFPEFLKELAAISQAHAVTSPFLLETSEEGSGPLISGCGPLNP
inactive: [1] -0.027 | [2] -0.054 | [3] 0.343 | [4] 0.148 | [5] -0.344

DNAJB1 (UniProt M0R128)
active: [1] -0.843
inactive: [2] 0.006 | [3] 0.106 | [4] 0.078 | [5] 0.061

EVC2 (UniProt Q86UK5)
inactive: [1] -0.064 | [2] -0.044 | [3] -0.141 | [4] 0.021 | [5] 0.081

DHCR24 (UniProt Q15392)
inactive: [1] 0.099 | [2] -0.035 | [3] 0.14 | [4] 0.036 | [5] -0.012

DNM2 (UniProt P50570)
inactive: [1] -0.023 | [2] 0.044 | [3] 0.078 | [4] -0.027 | [5] -0.036

DTWD1 (UniProt Q8N5C7)
inactive: [1] -0.051 | [2] -0.011 | [3] 0.152 | [4] -0.056 | [5] 0.07

CYFIP1 (UniProt Q7L576)
inactive: [1] 0.009 | [2] 0.005 | [3] -0.009 | [4] -0.005 | [5] -0.029

EIF4G3 isoform 3 (UniProt O43432)
inactive: [1] -0.021 | [2] 0.021 | [3] 0.184 | [4] 0.038 | [5] -0.06

CUTA isoform 2 (UniProt O60888)
Sequence of UniProt O60888 (O60888 whole entry, looked up): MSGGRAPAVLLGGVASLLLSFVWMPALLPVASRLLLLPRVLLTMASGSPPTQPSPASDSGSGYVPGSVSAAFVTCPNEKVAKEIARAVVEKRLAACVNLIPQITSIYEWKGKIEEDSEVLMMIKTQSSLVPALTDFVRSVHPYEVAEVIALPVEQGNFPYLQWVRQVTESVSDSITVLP
inactive: [1] 0.099 | [2] 0.116 | [3] -0.289 | [4] -0.123 | [5] 0.015

EXOC1 (UniProt Q9NV70)
inactive: [1] -0.095 | [2] 0.021 | [3] 0.121 | [4] 0.027 | [5] -0.075

EXOC8 (UniProt Q8IYI6)
inactive: [1] -0.004 | [2] 0.029 | [3] 0.03 | [4] 0.006 | [5] -0.051

DCTN1 isoform 4 (UniProt Q14203)
inactive: [1] -0.052 | [2] -0.021 | [3] 0.096 | [4] 0.044 | [5] -0.008

DNAJB12 (UniProt Q9NXW2)
Sequence of UniProt Q9NXW2 (Q9NXW2 whole entry, looked up): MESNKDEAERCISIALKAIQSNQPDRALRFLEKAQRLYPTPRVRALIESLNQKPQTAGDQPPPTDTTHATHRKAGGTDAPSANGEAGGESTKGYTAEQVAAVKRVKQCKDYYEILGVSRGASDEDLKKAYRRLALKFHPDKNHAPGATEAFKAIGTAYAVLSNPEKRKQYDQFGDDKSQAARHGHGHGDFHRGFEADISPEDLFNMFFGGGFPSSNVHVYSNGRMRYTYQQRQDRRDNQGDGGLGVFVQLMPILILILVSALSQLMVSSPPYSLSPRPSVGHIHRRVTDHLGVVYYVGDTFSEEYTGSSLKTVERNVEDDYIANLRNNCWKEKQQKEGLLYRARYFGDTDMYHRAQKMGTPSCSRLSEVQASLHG
inactive: [1] -0.044 | [2] 0.027 | [3] 0.081 | [4] -0.011 | [5] 0.011

FAM122A (UniProt Q96E09)
inactive: [1] 0.008 | [2] -0.055 | [3] -0.022 | [4] 0.158 | [5] 0.083

ECPAS (UniProt Q5VYK3)
inactive: [1] -0.127 | [2] 0.047 | [3] 0.112 | [4] -0.032 | [5] -0.01

FAM241A (UniProt Q8N8J7)
inactive: [1] -0.046 | [2] 0.034 | [3] 0.041 | [4] 0 | [5] 0.008

CTSC (UniProt P53634)
inactive: [1] 0.018 | [2] -0.012 | [3] -0.039 | [4] -0.01 | [5] 0.056

EOGT (UniProt Q5NDL2)
inactive: [1] 0.013 | [2] -0.074 | [3] 0.056 | [4] -0.032 | [5] 0.077

DENND1A isoform 6 (UniProt Q8TEH3)
Sequence of UniProt Q8TEH3 (Q8TEH3 whole entry, looked up): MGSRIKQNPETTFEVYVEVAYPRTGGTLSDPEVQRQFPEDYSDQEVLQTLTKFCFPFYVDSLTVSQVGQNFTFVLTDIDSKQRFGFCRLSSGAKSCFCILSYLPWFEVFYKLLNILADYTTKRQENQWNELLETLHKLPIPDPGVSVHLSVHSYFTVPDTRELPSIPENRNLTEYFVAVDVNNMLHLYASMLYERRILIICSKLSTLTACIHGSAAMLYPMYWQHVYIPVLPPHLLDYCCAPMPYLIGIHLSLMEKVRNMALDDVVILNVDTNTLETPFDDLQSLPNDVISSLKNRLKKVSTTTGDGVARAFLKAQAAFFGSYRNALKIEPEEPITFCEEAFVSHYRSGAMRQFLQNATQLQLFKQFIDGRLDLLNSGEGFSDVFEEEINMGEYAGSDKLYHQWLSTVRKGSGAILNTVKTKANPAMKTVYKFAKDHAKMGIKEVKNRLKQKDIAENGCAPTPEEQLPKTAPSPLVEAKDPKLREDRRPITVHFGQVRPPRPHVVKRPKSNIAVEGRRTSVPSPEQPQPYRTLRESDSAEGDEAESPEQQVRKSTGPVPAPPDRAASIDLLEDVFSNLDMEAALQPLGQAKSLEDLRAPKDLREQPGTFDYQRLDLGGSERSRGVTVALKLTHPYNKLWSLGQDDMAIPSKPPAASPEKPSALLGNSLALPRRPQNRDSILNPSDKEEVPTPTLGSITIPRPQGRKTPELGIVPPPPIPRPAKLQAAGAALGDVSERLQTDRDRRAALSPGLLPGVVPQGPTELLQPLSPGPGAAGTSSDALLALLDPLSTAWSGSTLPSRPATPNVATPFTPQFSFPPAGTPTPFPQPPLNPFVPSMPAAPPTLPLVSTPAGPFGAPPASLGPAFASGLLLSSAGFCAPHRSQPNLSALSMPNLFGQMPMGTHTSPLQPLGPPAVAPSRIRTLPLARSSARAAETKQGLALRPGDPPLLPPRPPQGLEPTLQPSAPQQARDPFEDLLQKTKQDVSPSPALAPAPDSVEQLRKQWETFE
inactive: [1] 0.152 | [3] 0.146 | [4] 0.284

EEF1D isoform 3 (UniProt P29692)
inactive: [4] -0.694

FADS1 (UniProt F5GYH4)
inactive: [1] -0.216 | [3] -0.02 | [4] -0.036

DDX27 (UniProt Q96GQ7)
inactive: [2] -0.197 | [3] -0.157 | [4] 0.12 | [5] -0.046

EEF2K (UniProt O00418)
inactive: [2] 0.001 | [3] 0.145 | [5] -0.082

DHRS13 (UniProt Q6UX07)
inactive: [2] 0.084 | [3] 0.099 | [4] 0.218 | [5] -0.14

DBNL (UniProt Q9UJU6)
inactive: [2] -0.04 | [5] -0.099

DOP1A (UniProt Q5JWR5)
inactive: [1] 0.203 | [3] 0.049

FAM135A (UniProt Q9P2D6)
inactive: [3] 0.106

EDRF1 (UniProt Q3B7T1)
Sequence of UniProt Q3B7T1 (Q3B7T1 whole entry, looked up): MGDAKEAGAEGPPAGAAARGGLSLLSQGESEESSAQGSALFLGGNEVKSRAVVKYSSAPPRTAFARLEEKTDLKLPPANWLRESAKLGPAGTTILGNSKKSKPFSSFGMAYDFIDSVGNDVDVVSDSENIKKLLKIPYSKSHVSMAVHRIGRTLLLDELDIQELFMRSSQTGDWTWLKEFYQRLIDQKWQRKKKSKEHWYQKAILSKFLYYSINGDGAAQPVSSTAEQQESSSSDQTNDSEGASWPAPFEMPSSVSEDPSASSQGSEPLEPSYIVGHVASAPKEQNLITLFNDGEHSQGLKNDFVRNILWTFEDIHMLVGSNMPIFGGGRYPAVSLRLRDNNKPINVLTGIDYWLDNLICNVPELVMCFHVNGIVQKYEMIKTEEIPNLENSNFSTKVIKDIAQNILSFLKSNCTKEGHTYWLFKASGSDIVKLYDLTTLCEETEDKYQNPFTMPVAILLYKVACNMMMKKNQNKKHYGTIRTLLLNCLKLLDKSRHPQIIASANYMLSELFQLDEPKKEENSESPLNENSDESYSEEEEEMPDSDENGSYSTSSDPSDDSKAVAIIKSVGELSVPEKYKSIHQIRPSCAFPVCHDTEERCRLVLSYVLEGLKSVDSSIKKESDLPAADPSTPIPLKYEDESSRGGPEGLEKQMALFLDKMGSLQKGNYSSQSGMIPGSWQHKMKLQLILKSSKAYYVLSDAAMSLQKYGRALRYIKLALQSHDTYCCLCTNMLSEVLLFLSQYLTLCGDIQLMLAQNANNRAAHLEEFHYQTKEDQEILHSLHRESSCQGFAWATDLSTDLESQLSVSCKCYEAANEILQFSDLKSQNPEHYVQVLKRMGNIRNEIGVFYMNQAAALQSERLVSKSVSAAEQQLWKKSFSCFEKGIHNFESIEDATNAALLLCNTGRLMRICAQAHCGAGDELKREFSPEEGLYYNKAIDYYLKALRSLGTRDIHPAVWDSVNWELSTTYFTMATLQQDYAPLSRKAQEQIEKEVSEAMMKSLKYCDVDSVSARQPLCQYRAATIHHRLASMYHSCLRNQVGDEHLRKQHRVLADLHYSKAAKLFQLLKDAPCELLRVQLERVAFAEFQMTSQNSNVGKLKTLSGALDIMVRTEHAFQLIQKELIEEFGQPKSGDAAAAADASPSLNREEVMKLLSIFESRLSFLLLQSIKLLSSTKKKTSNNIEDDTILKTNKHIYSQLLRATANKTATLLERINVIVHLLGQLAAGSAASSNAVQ
inactive: [1] 0.043 | [2] 0.245 | [5] -0.061

EID1 (UniProt Q9Y6B2)
inactive: [4] -0.135

DERPC (UniProt P0CG12)
inactive: [1] 0 | [3] -0.015

CTNNBL1 (UniProt Q8WYA6)
inactive: [1] 0.029 | [3] 0.17

DDX11 (UniProt Q96FC9)
inactive: [1] -0.068 | [3] 0.335 | [4] 0.059

ENTPD7 (UniProt Q9NQZ7)
inactive: [1] 0.066 | [4] 0.173

ELMO1 (UniProt Q92556)
inactive: [1] -0.085 | [3] 0.026

DNAL1 (UniProt Q4LDG9)
inactive: [1] 0.146 | [2] 0.086 | [3] -0.264 | [5] 0.03

ERF (UniProt P50548)
inactive: [4] -0.515

FAM117B (UniProt Q6P1L5)
inactive: [2] 0.283 | [3] 0.116 | [4] -0.097 | [5] -0.024

ENTR1 (UniProt Q96C92)
inactive: [3] 0.191

ELAC1 (UniProt Q9H777)
inactive: [2] 0.123 | [3] 0.146 | [5] 0.059

EIF2AK3 (UniProt Q9NZJ5)
inactive: [1] -0.473 | [2] -0.027 | [4] -0.196 | [5] 0.059

DAB2 (UniProt P98082)
inactive: [1] -0.039 | [2] 0.051 | [3] 0.1 | [4] 0.121 | [5] 0.094

CTSS (UniProt P25774)
Sequence of UniProt P25774 (P25774 whole entry, looked up): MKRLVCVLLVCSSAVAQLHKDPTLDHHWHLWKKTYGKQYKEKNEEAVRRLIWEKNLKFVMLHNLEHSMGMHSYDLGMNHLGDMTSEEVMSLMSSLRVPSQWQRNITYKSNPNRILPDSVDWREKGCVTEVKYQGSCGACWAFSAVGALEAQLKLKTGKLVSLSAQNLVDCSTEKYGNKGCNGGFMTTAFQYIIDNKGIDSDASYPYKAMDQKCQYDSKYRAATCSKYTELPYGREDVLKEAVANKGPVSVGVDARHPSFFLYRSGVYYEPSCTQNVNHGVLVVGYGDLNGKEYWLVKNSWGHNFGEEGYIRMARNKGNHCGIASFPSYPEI
inactive: [2] -0.004 | [3] -0.033 | [4] -0.192 | [5] 0.037

EIF4G1 (UniProt Q04637)
inactive: [2] -0.032 | [3] 0.011 | [4] 0.098 | [5] -0.028

DYNC1I2 isoform 2 (UniProt Q13409)
inactive: [1] 0.028 | [2] -0.059 | [4] -0.068 | [5] 0.14

EXTL2 (UniProt Q9UBQ6)
active: [4] 0.316
inactive: [1] 0.028 | [2] 0.106 | [3] 0.003 | [5] -0.211

Source: the supplement of paper PMC10849652
